MARV entry inh = qHTS for inhibitors of binding or entry into cells for Marburg Virus; Potency, µM (titrated, usually from 37.8 µM), for inactives: at the highest dose activity change, negative = inhibition, usual class: inhibitors; 1.8% of 300,000 active; AID 540276, 2011; Marburg virus pseudotyped entry inhibition, cell reporter; calls by dose curve; tested in HEK293 cells; also: potency is read from the fitted curve at half-maximal effect; % is scaled to controls: 0 for no effect and ±100 for the full control effect
HCV inh = qHTS Assay for Inhibitors of Hepatitis C Virus (HCV) | Potency, µM (highest dose often 41.8 µM), for the others: at the highest dose activity change, negative = inhibition, actives largely listed as inhibitors | AID 651820, 2012 | 3.4% of 340,000 active | Huh7.5.1 HCVcc-Cre infection, luciferase reporter, 44 h; active = well fitted inhibition curve with a large enough effect; inconclusive = small, poorly fitted or top-dose-only effect, or another doubt; inactive = no such curve, though single readings can be large or run the other way; also: potency is read from the fitted curve at half-maximal effect; % is scaled to controls: 0 for no effect and ±100 for the full control effect
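Cells seeded at 1,000/well and cultured 4 h, then compounds added followed by HCVcc-Cre virus (~0.5 moi). After 44 h further culture, luciferase substrate was added, plates held 15 min at room temperature, and luminescence read for 15 sec.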
HCMV inh = qHTS Assay for inhibitors of the human cytomegalovirus (HCMV); activity change, negative = inhibition, % at 57.5 µM; HFF cells, HCMV-luciferase reporter, 72 h; active compounds read low; 4.5% of 410,000 active; AID 1259415, 2018; in the data active = activity change below about -60%; inconclusive = no clear call, values can overlap the other calls; inactive = above about -39%; also: % is scaled to controls: 0 for no effect and ±100 for the full control effect
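HFF cells seeded 16 h at 37C, treated with compounds, infected with luciferase-reporter HCMV at MOI 1 PFU/cell; luciferase read at 72 h post infection, normalized to buffer-only and Salinomycin controls.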
Lassa entry inh = qHTS for Inhibitors of binding or entry into cells for Lassa Virus | Lassa virus pseudotype entry inhibition, cell reporter | Potency, µM (series often up to 37.9 µM), for the others: at the highest dose activity change, negative = inhibition, hits mostly inhibitors | 1.2% of 300,000 active; calls by dose curve; tested in HEK293 cells; also: potency is read from the fitted curve at half-maximal effect; % is scaled to controls: 0 for no effect and ±100 for the full control effect; nearly all actives have a fitted effect of over 50% in size
FMDV inh = High Throughput Screening for Foot and Mouth Disease Virus Antivirals; Potency, µM (series often up to 57.9 µM), inactives show at the highest dose activity change, negative = inhibition, actives largely listed as inhibitors; 1.2% of 410,000 active; FMDV antiviral cell-based qHTS; calls by dose curve; tested in HEK293T cells; also: read-out not given here; potency is read from the fitted curve at half-maximal effect; % is scaled to controls: 0 for no effect and ±100 for the full control effect; nearly all actives have a fitted effect of over 45% in size
SARS PLpro yeast = qHTS of Yeast-based Assay for SARS-CoV PLP; S. cerevisiae expressing SARS-CoV PLpro, growth rescue; Potency, µM (titrated, usually from 32.9 µM), for the others: top-dose activity, positive = growth rescue, most hits filed as activators; 0.19% of 330,000 active; calls by dose curve; also: potency is read from the fitted curve at half-maximal effect; 0% is about no effect; nearly all actives have a fitted effect of over 55% in size
Active calls of the source: *; ? = inconclusive; . = no result given; ! = not active in a repeat; [ ] = another dose, or the depositor's remark. Most compounds without a hit are left out; they make up all but 8% or so of the library.

SMILES | MARV entry inh | HCV inh | HCMV inh | Lassa entry inh | FMDV inh | SARS PLpro yeast
N#Cc1cc2cc3c(cc2nc1SCC(=O)N1CCOCC1)OCCO3 | ? | 4% | -61* | ? | ? | 2%
Cc1ccc(NS(=O)(=O)c2ccc(Cl)c(C(=O)Nc3ccccc3-c3nc4ccccc4[nH]3)c2)cc1C | ? | 3.5µM* | -85* | ? | -46% | -10%
Nc1cc(OC(=O)c2ccc(F)cc2)nn1S(=O)(=O)c1ccc(F)cc1 | -7%[46.1 µM] | -7% | -21 | 2µM* | -6% | -1%
C=CCn1c(SCC(=O)c2ccc(O)c(O)c2)nnc1-c1cccc(Cl)c1 | . | 4µM* | 23 | . | -27% | 1%
Cc1ccc(-c2ccc(/C=N/NC(N)=S)o2)cc1 | ? | 11µM* | 99 | ? | 34% | 5%
O=C(COC(=O)c1c2c(nc3ccccc13)CCCC2)Nc1ccc2c(c1)OCO2 | ? | 5.6µM* | -27 | ? | -21% | -13%
Cn1c(=O)c2c(nc(Br)n2CC(=O)C23CC4CC(CC(C4)C2)C3)n(C)c1=O | 18µM* | ? | -32 | ? | ? | 2%
C[CH2][Hg][S]c1ccccc1C(=O)O | . | -62% | -95* | . | 28µM* | .
Cc1ccc(S(=O)(=O)NCc2csc(C)n2)cc1 | -13%[46.1 µM] | 21% | ? | 1%[46.1 µM] | 2% | -1%
Cn1c(=O)cc(OCCCC(=O)NCc2ccccn2)c2ccccc21 | 3% | 14% | 180 | -8% | 0% | -3%
COc1ccc(C(=O)NCC2Cc3cc(C)cc(-c4nc5ccccc5s4)c3O2)c(OC)c1OC (stereo unspecified) | . | . | . | . | -26% | .
Cc1ccc(S(=O)(=O)N2CCN(C(=O)c3c(C)nn(-c4ccccc4)c3Cl)CC2)cc1 | -27% | ? | -75* | ? | . | -7%
CCCCCCC1CCC(C(=O)NC(C(=O)O)C(C)C)CC1 (stereo unspecified) | -27%[46.1 µM] | . | 14 | ? | -2% | .
Cc1c(NC(=O)/C(C#N)=C/c2ccc(-c3cc(Cl)ccc3Cl)o2)c(=O)n(-c2ccccc2)n1C | 5% | ? | ? | 17% | -12% | -20%
CCN(CC)C(=O)c1cc(S(=O)(=O)N2CCCCC2)c[nH]1 | . | -15% | 0 | . | -14% | 4%
COc1ccc(OCCSc2nc3ccccc3n2CC(=O)O)cc1 | ? | -8% | -15 | 20% | -18% | 1%
Cc1ccc(NC(=O)CSc2nc3ccccc3c3nc(CCc4c(C)n[nH]c4C)nn23)c(C)c1 | . | . | -15 | 8%[46.1 µM] | -17% | .
Nc1ccc2c(c1)C(=O)c1ccccc1-2 | ? | ? | 39 | 11%[46.1 µM] | 0% | .
CCNc1ccc(Br)cc(C(=O)/C=C/c2c(Cl)cccc2Cl)c1=O | ? | 13µM* | . | ? | 32µM* | -35%
NC(CCc1ccccc1)c1csc(Nc2cnccn2)n1 (stereo unspecified) | . | . | -19 | . | -16% | .
Cc1ccc(F)c(S(=O)(=O)NC(=O)C2(C)CCN2C(=O)c2ccc(C(F)(F)F)nc2C)c1 (stereo unspecified) | . | . | -87* | . | -12% | .
Cn1c(CCN2CCCCC2)nc2cc(NC(=O)COc3ccc([N+](=O)[O-])cc3)ccc21 | . | -30% | -75* | . | 24% | 1%
CC(C)c1cc(C(F)(F)F)n2nc(C(=O)Nc3ccc4c(c3)OCO4)cc2n1 | 3% | 13µM* | 87 | 5% | 22% | -8%
COc1cc(Nc2cc3c(cn2)cc(-c2cnn(C)c2)n3Cc2ccccc2)cc(OC)c1OC | . | . | -74* | . | . | .
O=C(CN1CCN(c2ccccn2)CC1)Nc1cccc(Cl)c1Cl | -31% | -1% | -24 | 7.1µM* | -18% | -3%

Screening results from PubChem.
